# In the library only some 5.9% were active in any assay of this set; here they are far more common.
# Rtt109 HAT inh – inhibitors of Candida albicans Rtt109/Vps75 histone acetyltransferase | inhibition, % at 34.9 µM | purified Rtt109/Vps75, ThioGlo CoA-SH fluorescence, 4 h | 330,000 compounds, 0.16% hits | Q5AAJ8;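 active means inhibition of at least 50% in every replicate; inconclusive means best replicate reaches 50% inhibition but some replicates fall short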
# LANA-H2A inh – blocks KSHV LANA binding to histone H2A/H2B. Q9QR71. cell-free LANA-H2A/H2B peptide, fluorescence polarization. inhibition, % (concentration not given with the values). 320,000 compounds, 0.6% hits; in the data active means inhibition mostly above about 10%, no sharp cut-off; inactive means mostly below about 6.7%
# Target sequence (Q9QR71 whole entry, looked up): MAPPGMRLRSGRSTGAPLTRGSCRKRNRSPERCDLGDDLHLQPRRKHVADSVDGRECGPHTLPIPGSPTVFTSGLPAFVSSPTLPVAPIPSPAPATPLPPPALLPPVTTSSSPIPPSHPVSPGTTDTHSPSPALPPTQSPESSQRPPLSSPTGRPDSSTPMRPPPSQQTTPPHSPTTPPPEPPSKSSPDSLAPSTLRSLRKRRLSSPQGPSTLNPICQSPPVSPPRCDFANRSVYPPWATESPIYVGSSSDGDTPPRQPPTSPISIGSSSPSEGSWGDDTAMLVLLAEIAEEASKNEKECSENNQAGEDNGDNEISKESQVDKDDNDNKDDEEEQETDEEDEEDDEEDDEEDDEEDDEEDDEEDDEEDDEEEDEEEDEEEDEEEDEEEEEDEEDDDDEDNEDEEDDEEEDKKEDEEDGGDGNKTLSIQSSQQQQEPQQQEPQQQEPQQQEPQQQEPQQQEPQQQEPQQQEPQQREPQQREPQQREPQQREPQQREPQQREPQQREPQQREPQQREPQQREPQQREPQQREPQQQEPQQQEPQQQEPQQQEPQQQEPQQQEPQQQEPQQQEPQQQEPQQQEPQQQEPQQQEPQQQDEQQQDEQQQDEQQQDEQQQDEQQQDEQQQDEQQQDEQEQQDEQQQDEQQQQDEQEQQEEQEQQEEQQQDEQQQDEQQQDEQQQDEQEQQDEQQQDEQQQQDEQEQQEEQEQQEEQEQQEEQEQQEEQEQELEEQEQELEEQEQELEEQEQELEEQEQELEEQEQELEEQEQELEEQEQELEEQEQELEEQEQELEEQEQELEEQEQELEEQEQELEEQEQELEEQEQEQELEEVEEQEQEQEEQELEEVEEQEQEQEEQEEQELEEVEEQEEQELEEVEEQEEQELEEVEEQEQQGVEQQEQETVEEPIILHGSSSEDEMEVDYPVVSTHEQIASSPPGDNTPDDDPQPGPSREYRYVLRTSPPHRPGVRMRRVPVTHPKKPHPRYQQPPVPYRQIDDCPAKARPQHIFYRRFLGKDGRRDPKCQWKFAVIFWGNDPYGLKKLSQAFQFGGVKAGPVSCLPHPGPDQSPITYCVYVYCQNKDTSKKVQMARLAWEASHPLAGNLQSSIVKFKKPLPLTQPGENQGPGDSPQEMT
# ALR inh – blocks human ALR sulfhydryl oxidase activity; P55789; purified ALR, DTT oxidation, H2O2 HRP-luminol luminescence; inhibition, % (no concentration beside the values); 290,000 compounds, 3.8% hits;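 active means mean replicate inhibition above about 79%, with every replicate also reaching it, limit read from the data; inconclusive means only one of the two criteria met; inactive means mean below limit and not every replicate reaching it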
# ABHD5-PLIN5 inh – ABHD5-PLIN5 protein interaction inhibition. Split G. princeps luciferase complementation, luminescence, 4 h. inhibition, % at 4 µM. 360,000 compounds, 0.78% hits. AID 602281;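 active means inhibition above the mean inhibition across every tested compound plus 3 SD, cut at about 22% in these data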;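 further: 0% = DMSO only wells and the 100% control is not disclosed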
# rCAG binder-1 – r(CAG) repeat RNA binding; TO-PRO-1 dye displacement fluorescence; inhibition, % at 3 µM; 370,000 compounds, 1.3% hits; AID 651821;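 active means inhibition above the plate cutoff, the mean of all test compounds on that plate plus 3 SD, cut at about 35% in these data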;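 further: 0% = DMSO alone and 100% = 100 µM mitoxantrone as full dye displacement; higher means more dye released from RNA so lower well fluorescence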
# PRMT1 inh – inhibitors of human PRMT1; recombinant PRMT1, activity-based probe fluorescence polarization; inhibition, % at 2.79 µM; 370,000 compounds, 1.3% hits;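 active means inhibition above about 21% made by adding two undisclosed values, limit read from the data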
# rCAG bind conf – r(CAG) RNA repeat binding, confirmation | 4,300 compounds, 70% hits | inhibition, % at 3 µM | TO-PRO-1 dye displacement fluorescence | AID 652065 | shares compounds with rCAG binder-1;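 active means inhibition above a per-plate cutoff, the mean inhibition of sample wells plus 3 SD, cut at about 35% in these data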;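 further: loss of TO-PRO-1 fluorescence as compound displaces dye from 1x1 AA loop RNA; 0% = DMSO only wells and 100% = 100 µM mitoxantrone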
# DNA CAG counter – disrupts DNA CAG TO-PRO-1 complex, flagging rCAG hits | d(CAG) DNA oligo TO-PRO-1 dye displacement, fluorescence | 4,300 compounds, 94% hits | AID 652068 | shares compounds with rCAG binder-1 | inhibition, % at 3 µM;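 active means inhibition above its plate's cutoff, the mean test-well inhibition plus 3 SD, cut at about 4.8% in these data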;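 further: 0% = DNA dye mix with DMSO and 100% = 100 µM mitoxantrone; hits displace the dye from DNA and so lower well fluorescence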
# DNA CAG DR – DNA CAG dye complex inhibition, dose response counter-screen; shares compounds with rCAG binder-1; DNA CAG/GTC duplex TO-PRO-1 dye displacement fluorescence; IC50, µM; 250 compounds, 20% hits; in the data active means IC50 below about 10 µM
# dCAG TOPRO ctr – inhibits DNA CAG/GTC TO-PRO-1 complex, rCAG binder counter-screen; shares compounds with rCAG binder-1; d(CAG) DNA duplex TO-PRO-1 dye displacement, fluorescence; IC50, µM; 30 compounds, 80% hits
# rCAG binder-2 – binds r(CAG) RNA repeats in late stage dose response. shares compounds with rCAG binder-1. r(CAG) RNA TO-PRO-1 dye displacement, fluorescence. IC50, µM. 30 compounds, 100% hits. AID 720651
# * marks the source's active call; other numbers are inactive results; i = inactive; ? = inconclusive; · = no result shown. Unless noted, how the calls were made is not given here.
SMILES,Rtt109 HAT inh,LANA-H2A inh,ALR inh,ABHD5-PLIN5 inh,rCAG binder-1,PRMT1 inh,rCAG bind conf,DNA CAG counter,others
CCCNc1cc(=O)n(C)c(=O)n1C,6.3,2.1,1.3,4.4,0.5,0.0,·,·,
O=C(OCC(=O)N1CCOCC1)c1cc2ccccc2oc1=O,-5.0,4.2,0.3,-1.3,2.4,-0.7,·,·,
CC(C)n1c(O)c(N=Nc2ccc(Cl)c(C(=O)O)c2)c2ccccc21,15.3,0.8,26.6,4.8,38.1*,-0.8,35.8*,9.0*,
CCOc1ccc(CCNC(=O)Cc2ccccc2)cc1OCC,·,·,·,·,·,2.2,·,·,
NC(=O)NC(Cc1ccccc1)C(=O)O (stereo not drawn),·,-3.3,-19.9,1.0,2.5,5.7,·,·,
Cc1cc(/C=C2\SC(=S)NC2=O)c(C)n1C,2.7,0.8,33.8,-11.5,51.4*,22.5*,22.2,7.9*,
Nc1c(C(=O)O)ccc2c1C(=O)c1ccccc1C2=O,1.9,0.5,-3.1,9.2,10.0,1.6,·,·,
COc1ccc(-c2nnn3c2C2c4cc(-c5cccc(F)c5)ccc4CCN2C(=O)C3)cc1 (stereo not drawn),·,·,·,·,5.7,1.1,·,·,
CN1C(=O)/C(=C/c2ccc(O)c([N+](=O)[O-])c2)NC1=S,0.4,1.8,45.7,0.7,5.7,0.6,·,·,
Cc1ccc(NC(=O)CN2C(=O)S/C(=C\c3cc(C)n(-c4ccc(C(=O)O)cc4)c3C)C2=O)cc1,4.7,-2.7,50.7,-0.8,68.2*,0.7,85.2*,47.5*,
CCc1nnc(NS(=O)(=O)c2ccc(N/C=C\C(=O)c3cccc(OC)c3)cc2)s1,21.4,1.8,18.4,-1.7,49.1*,0.0,62.9*,28.0*,
CCOc1ccc(NC2c3ccccc3C(=O)N2Cc2ccc3c(c2)OCO3)cc1 (stereo not drawn),24.8,-6.0,·,0.3,4.6,8.4,·,·,
CC(C)(C)c1ccc(OCC(=O)Nc2ccc(C(=O)Nc3ccccc3C(=O)O)cc2)cc1,2.9,-0.1,45.7,-4.1,42.6*,-4.7,88.2*,67.3*,
COCCn1cnnc1SCC(=O)Nc1cc(C)on1,-2.8,4.2,-11.9,-2.2,0.9,-1.9,·,·,
Nc1nonc1N/N=C/c1c(O)ccc2ccccc12,?,-5.8,-22.5,4.0,40.4*,1.0,20.4,15.0*,
O=C(NCc1cccc(C(F)(F)F)c1)c1ccc2sc(C3=C[C@@H](O)[C@@H](O)[C@@H](CO)O3)nc2c1,·,·,·,-14.3,·,·,·,·,
O=C1NN(c2ccc(Cl)cc2)C(=O)/C1=C\c1ccc(-c2cccc(C(=O)O)c2)o1,-3.2,·,·,-0.6,96.6*,21.0,66.0*,27.6*,
C=CCN1c2ccc(Br)cc2C(=O)CS1(=O)=O,-2.9,-1.8,5.1,-5.7,65.9*,-1.4,10.3,6.3*,
CCC(=O)Nc1nnc(S(=O)(=O)N(CC)c2ccc(OC)cc2)s1,-3.4,1.7,·,8.1,3.1,-6.9,·,·,
COc1ccc(-c2csc(NC(=O)c3ccccc3NS(=O)(=O)c3ccc(C)cc3)n2)cc1,-3.1,-2.9,-6.7,0.5,85.4*,1.6,94.6*,82.4*,
O=C(O)Cn1cc(/C=C2/SC(=O)N(CC(=O)N3CCCCCC3)C2=O)c2ccccc21,·,5.3,-8.7,·,40.3*,2.7,36.9*,10.4*,
Nc1[nH]c(C(=O)c2ccc(Br)cc2)c(-c2cccc3ccccc23)c1C(=O)NCCc1c[nH]c2ccccc12,·,·,·,·,13.8,1.3,·,·,
O=C1C2C3C=CC(C3)C2C(=O)N1Cc1ccccc1 (stereo not drawn),-2.4,-0.1,8.3,7.1,-1.9,-2.3,·,·,
CC(C)(C)N1C(=O)c2ccc(C(=O)O)cc2C1=O,-1.8,-3.6,-4.4,1.7,1.3,-2.3,·,·,
COc1ccc(N=C2NC(=O)/C(=C\C=C\c3ccco3)S2)cc1,-4.5,·,·,22.3*,44.3*,20.4,32.5,16.9*,
SMILES,Rtt109 HAT inh,LANA-H2A inh,ALR inh,ABHD5-PLIN5 inh,rCAG binder-1,PRMT1 inh,rCAG bind conf,DNA CAG counter,others
CC(=O)N1C[C@H]2CON(C)[C@H]2C[C@H]1c1ccccc1-c1ccccc1,·,·,·,·,3.1,-4.1,·,·,
CCCCC(=O)N[C@H]1CC[C@@]23CCCN2C(=O)CCC[C@H]3[C@H]1C,·,·,·,·,·,-2.1,·,·,
O=C(CSc1ccccc1)NC1CCCCN(Cc2ccc(Cl)cc2)C1=O (stereo not drawn),·,·,·,·,1.4,2.2,·,·,
Fc1ccc(CN2CCN(c3ncc(Cc4ccccc4)cn3)CC2)c(Cl)c1,·,·,·,·,2.3,1.2,·,·,
Cc1ccc(C(=O)NC2CCCCN(C)C2=O)c(C)c1 (stereo not drawn),·,·,·,·,1.4,-2.2,·,·,
CN(c1ccccc1)c1ccc(/C=C(/CCC(=O)O)c2nc3ccccc3s2)cc1[N+](=O)[O-],3.9,·,·,-2.0,77.3*,10.9,82.2*,42.9*,
N#C/C(N=Nc1ccccc1O)=N\Nc1ccccc1O,6.9,1.9,98.8*,22.0,56.8*,10.4,73.9*,29.4*,
Cc1ccc2c(C)c(C(=O)Nc3ccc(S(=O)(=O)Nc4onc(C)c4C)cc3)oc2c1,17.0,3.4,96.7*,10.5,78.9*,-0.4,74.5*,39.8*,
CCOc1ccc(NC(=O)c2cc(-c3ccc(Cl)cc3)nc3ccccc23)cc1,·,·,·,·,4.5,-3.5,·,·,
O=C(O)c1ccc(Cl)cc1Nc1nc2cc(Cl)ccc2o1,-1.3,3.9,8.7,-5.9,73.3*,7.1,83.5*,61.9*,
COc1ccc(CC(=O)NCc2ccccc2F)cc1S(=O)(=O)N1CCOCC1,·,·,·,1.1,2.1,-1.1,·,·,
CC(=O)CC(=O)Nc1ccc(C(N)=O)cc1,14.9,10.9,47.8,3.5,0.0,1.1,·,·,

# Compound activity: PubChem BioAssay, several laboratories
